Test results from PubChem BioAssay (NCATS).
Results filed as inconclusive are left out. Entries that show only a call come without a potency. Values without a mark were called inactive. The source made the active and inactive calls. Calls follow the shape of the dose curve; as a rule, active = well fitted curve in the direction sought with a large enough effect; inconclusive = small, poorly fitted or top-dose-only effect, or another doubt; inactive = no such curve, though single readings can be large; an effect the other way counts as inactive or inconclusive.

Legend:
[1] = target: ATP-dependent 6-phosphofructokinase (Trypanosoma brucei brucei) (UniProt O15648); experiment: qHTS Assay to Find Inhibitors of T. brucei phosphofructokinase: hit validation (AID 492961);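 also: luminescence reports ADP formed as PFK phosphorylates fructose-6-phosphate with ATP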
ATP-dependent 6-phosphofructokinase (Trypanosoma brucei brucei), sequence (O15648 whole entry, looked up): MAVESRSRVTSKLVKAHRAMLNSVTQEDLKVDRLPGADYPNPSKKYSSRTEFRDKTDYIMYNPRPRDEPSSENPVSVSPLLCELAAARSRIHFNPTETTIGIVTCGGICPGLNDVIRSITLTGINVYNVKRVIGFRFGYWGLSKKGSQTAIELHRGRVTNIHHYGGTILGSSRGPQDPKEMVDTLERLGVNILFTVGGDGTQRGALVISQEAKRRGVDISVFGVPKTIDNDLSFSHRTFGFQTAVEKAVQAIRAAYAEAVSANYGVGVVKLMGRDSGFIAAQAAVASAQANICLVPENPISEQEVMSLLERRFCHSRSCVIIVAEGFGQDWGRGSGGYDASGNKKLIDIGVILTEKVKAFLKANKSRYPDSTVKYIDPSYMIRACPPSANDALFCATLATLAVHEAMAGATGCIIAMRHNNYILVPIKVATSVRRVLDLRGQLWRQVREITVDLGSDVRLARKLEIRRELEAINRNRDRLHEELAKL
In short: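 Percent activity derived from corrected luminescence, normalized between 0x and 1x enzyme controls, then fitted to concentration-response curves. Conditions: 1.25 nM PFK, 0.1 mM ATP, 0.5 mM F6P, 45 min RT.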

[2] = qHTS profiling for inhibitors of Plasmodium falciparum proliferation (AID 504749); also: potency is read from the fitted curve at half-maximal effect; as to all read-outs here: nearly all actives have a fitted effect of over 60% in size; conditions: P. falciparum in erythrocytes, SYBR Green DNA, 72 h; for activity, negative = inhibition: at 28.7 µM (top of the series)
In short: (§1)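 Parasite proliferation within erythrocytes, 72 h exposure. Endpoint: SYBR Green I fluorescence after overnight lysis at room temperature. Controls: 0.29 uM artemisinin, DMSO.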

AA1029 = experiment: as above; conditions: P. falciparum in erythrocytes, SYBR Green DNA, 72 h; series mostly up to 28.7 µM
In short: as §1

AS120 = experiment: as above; conditions: P. falciparum in erythrocytes, SYBR Green DNA, 72 h; series mostly up to 28.7 µM
In short: as §1

ATS189 = experiment: as above; conditions: P. falciparum in erythrocytes, SYBR Green DNA, 72 h; series mostly up to 28.7 µM
In short: as §1

CP185 = experiment: as above; conditions: P. falciparum in erythrocytes, SYBR Green DNA, 72 h; series mostly up to 28.7 µM
In short: as §1

CP211 = experiment: as above; conditions: P. falciparum in erythrocytes, SYBR Green DNA, 72 h; series mostly up to 28.7 µM
In short: as §1

CP217 = experiment: as above; conditions: P. falciparum in erythrocytes, SYBR Green DNA, 72 h; series mostly up to 28.7 µM
In short: as §1

CP238 = experiment: as above; conditions: P. falciparum in erythrocytes, SYBR Green DNA, 72 h; series mostly up to 28.7 µM
In short: as §1

CP252 = experiment: as above; conditions: P. falciparum in erythrocytes, SYBR Green DNA, 72 h; series mostly up to 28.7 µM
In short: as §1

CP262 = experiment: as above; conditions: P. falciparum in erythrocytes, SYBR Green DNA, 72 h; series mostly up to 28.7 µM
In short: as §1

CP265 = experiment: as above; conditions: P. falciparum in erythrocytes, SYBR Green DNA, 72 h; series mostly up to 28.7 µM
In short: as §1

CP269 = experiment: as above; conditions: P. falciparum in erythrocytes, SYBR Green DNA, 72 h; series mostly up to 28.7 µM
In short: as §1

CP286 = experiment: as above; conditions: P. falciparum in erythrocytes, SYBR Green DNA, 72 h; series mostly up to 28.7 µM
In short: as §1

CP329 = experiment: as above; conditions: P. falciparum in erythrocytes, SYBR Green DNA, 72 h; series mostly up to 28.7 µM
In short: as §1

DFO2036 = experiment: as above; conditions: P. falciparum in erythrocytes, SYBR Green DNA, 72 h; series mostly up to 28.7 µM
In short: as §1

ECU = experiment: as above; conditions: P. falciparum in erythrocytes, SYBR Green DNA, 72 h; series mostly up to 28.7 µM
In short: as §1

FAB9 = experiment: as above; conditions: P. falciparum in erythrocytes, SYBR Green DNA, 72 h; series mostly up to 28.7 µM
In short: as §1

N140 = experiment: as above; conditions: P. falciparum in erythrocytes, SYBR Green DNA, 72 h; series mostly up to 28.7 µM
In short: as §1

TAB109 = experiment: as above; conditions: P. falciparum in erythrocytes, SYBR Green DNA, 72 h; series mostly up to 28.7 µM
In short: as §1

CC(C)C[C@@H](NC(=O)[C@@H](Cc1ccccc1)NC(=O)c1cnccn1)B(O)O
Potency [1]: inactive | Potency ([2]; parasite line A): 79.4 nM (active) | Potency ([2]; parasite line B): 79.4 nM (active) | Potency (AA1029): 112 nM (active) | Potency (AS120): 100 nM (active) | Potency (ATS189): 112 nM (active) | Potency (CP185): 112 nM (active) | Potency (CP211): 757 nM (active) | Potency (CP217): 112 nM (active) | Potency (CP238): 89.1 nM (active) | Potency (CP252): 89.1 nM (active) | Potency (CP262): 120 nM (active) | Potency (CP265): 141 nM (active) | Potency (CP269): 151 nM (active) | Potency (CP286): 89.1 nM (active) | Potency (CP329): 120 nM (active) | Potency (DFO2036): 112 nM (active) | Potency (ECU): 126 nM (active) | Potency (FAB9): 141 nM (active) | Potency (N140): 100 nM (active) | Potency (TAB109): 70.8 nM (active)

C=C[C@H]1CN2CCC1C[C@H]2[C@H](O)c1ccnc2ccc(OC)cc12 (stereo not given in full)
Potency [1]: inactive | Potency ([2]; parasite line A): 141 nM (active) | Potency ([2]; parasite line B): 141 nM (active) | Potency (AA1029): 891 nM (active) | Potency (AS120): 1410 nM (active) | Potency (ATS189): 1120 nM (active) | Potency (CP185): 794 nM (active) | Potency (CP211): 1350 nM (active) | Potency (CP217): 2820 nM (active) | Potency (CP238): 1580 nM (active) | Potency (CP252): 891 nM (active) | Potency (CP262): 757 nM (active) | Potency (CP265): 562 nM (active) | Potency (CP269): 1510 nM (active) | Potency (CP286): 1000 nM (active) | Potency (CP329): 1690 nM (active) | Potency (DFO2036): 631 nM (active) | Potency (ECU): 251 nM (active) | Potency (FAB9): 794 nM (active) | Potency (N140): 631 nM (active) | Potency (TAB109): 501 nM (active)

CCCCN1CC(O)C(O)C(O)C1CO (stereo not given)
Potency [1]: inactive | activity, negative = inhibition ([2]; parasite line A): 0.477% | activity, negative = inhibition ([2]; parasite line B): 1.06% | Potency (AA1029): inactive | Potency (AS120): inactive | Potency (ATS189): inactive | Potency (CP185): inactive | Potency (CP211): inactive | Potency (CP217): inactive | Potency (CP238): inactive | Potency (CP252): inactive | Potency (CP262): inactive | Potency (CP265): inactive | Potency (CP269): inactive | Potency (CP286): inactive | Potency (CP329): inactive | Potency (DFO2036): inactive | Potency (ECU): inactive | Potency (FAB9): inactive | Potency (N140): inactive | Potency (TAB109): inactive

C=CCn1c(=O)n(C2OC(CO)C(O)C2O)c2nc(N)[nH]c(=O)c21 (stereo not given)
Potency [1]: inactive | activity, negative = inhibition ([2]; parasite line A): 5.09% | activity, negative = inhibition ([2]; parasite line B): -6.68% | Potency (AA1029): inactive | Potency (AS120): inactive | Potency (ATS189): inactive | Potency (CP185): inactive | Potency (CP211): inactive | Potency (CP217): inactive | Potency (CP238): inactive | Potency (CP252): inactive | Potency (CP262): inactive | Potency (CP265): inactive | Potency (CP269): inactive | Potency (CP286): inactive | Potency (CP329): inactive | Potency (DFO2036): inactive | Potency (ECU): inactive | Potency (FAB9): inactive | Potency (N140): inactive | Potency (TAB109): inactive

NC(C(=O)O)c1ccc(O)cc1 (stereo not given)
Potency [1]: inactive | activity, negative = inhibition ([2]; parasite line A): 3.02% | activity, negative = inhibition ([2]; parasite line B): 9.1% | Potency (AA1029): inactive | Potency (AS120): inactive | Potency (ATS189): inactive | Potency (CP185): inactive | Potency (CP211): inactive | Potency (CP217): inactive | Potency (CP238): inactive | Potency (CP252): inactive | Potency (CP262): inactive | Potency (CP265): inactive | Potency (CP269): inactive | Potency (CP286): inactive | Potency (CP329): inactive | Potency (DFO2036): inactive | Potency (ECU): inactive | Potency (FAB9): inactive | Potency (N140): inactive | Potency (TAB109): inactive

O=C(O)CC(O)CC(O)/C=C/c1c(C2CC2)nc2ccccc2c1-c1ccc(F)cc1 (stereo not given)
Potency [1]: inactive | activity, negative = inhibition ([2]; parasite line A): 5.32% | activity, negative = inhibition ([2]; parasite line B): -2.35% | Potency (AA1029): inactive | Potency (AS120): inactive | Potency (ATS189): inactive | Potency (CP185): inactive | Potency (CP211): inactive | Potency (CP217): inactive | Potency (CP238): inactive | Potency (CP252): inactive | Potency (CP262): inactive | Potency (CP265): inactive | Potency (CP269): inactive | Potency (CP286): inactive | Potency (CP329): inactive | Potency (DFO2036): inactive | Potency (ECU): inactive | Potency (FAB9): inactive | Potency (N140): inactive | Potency (TAB109): inactive

CCCC[C@H](O)c1ccccc1
Potency [1]: inactive | activity, negative = inhibition ([2]; parasite line A): -2.26% | activity, negative = inhibition ([2]; parasite line B): -1.87% | Potency (AA1029): inactive | Potency (AS120): inactive | Potency (ATS189): inactive | Potency (CP185): inactive | Potency (CP211): inactive | Potency (CP217): inactive | Potency (CP238): inactive | Potency (CP252): inactive | Potency (CP262): inactive | Potency (CP265): inactive | Potency (CP269): inactive | Potency (CP286): inactive | Potency (CP329): inactive | Potency (DFO2036): inactive | Potency (ECU): inactive | Potency (FAB9): inactive | Potency (N140): inactive | Potency (TAB109): inactive

O=C1[C@@H]2C[C@@H]3C[C@H]1C[C@@](O)(C3)C2
Potency [1]: inactive | activity, negative = inhibition ([2]; parasite line A): -0.632% | activity, negative = inhibition ([2]; parasite line B): 11.7% | Potency (AA1029): inactive | Potency (AS120): inactive | Potency (ATS189): inactive | Potency (CP185): inactive | Potency (CP211): inactive | Potency (CP217): inactive | Potency (CP238): inactive | Potency (CP252): inactive | Potency (CP262): inactive | Potency (CP265): inactive | Potency (CP269): inactive | Potency (CP286): inactive | Potency (CP329): inactive | Potency (DFO2036): inactive | Potency (ECU): inactive | Potency (FAB9): inactive | Potency (N140): inactive | Potency (TAB109): inactive

O=c1ccn(C2OC(COP(=O)(O)OC3C(CO)OC(n4ccc(=O)[nH]c4=O)C3O)C(O)C2O)c(=O)[nH]1 (stereo not given)
Potency [1]: inactive | activity, negative = inhibition ([2]; parasite line A): 0.515% | activity, negative = inhibition ([2]; parasite line B): 10.1% | Potency (AA1029): inactive | Potency (AS120): inactive | Potency (ATS189): inactive | Potency (CP185): inactive | Potency (CP211): inactive | Potency (CP217): inactive | Potency (CP238): inactive | Potency (CP252): inactive | Potency (CP262): inactive | Potency (CP265): inactive | Potency (CP269): inactive | Potency (CP286): inactive | Potency (CP329): inactive | Potency (DFO2036): inactive | Potency (ECU): inactive | Potency (FAB9): inactive | Potency (N140): inactive | Potency (TAB109): inactive

CC(C)(C)C(=O)OCC(=O)C1CCC2C3CCC4=CC(=O)CCC4(C)C3CCC12C (stereo not given)
Potency [1]: inactive | activity, negative = inhibition ([2]; parasite line A): 6.25% | activity, negative = inhibition ([2]; parasite line B): 11.2% | Potency (AA1029): inactive | Potency (AS120): inactive | Potency (ATS189): inactive | Potency (CP185): inactive | Potency (CP211): inactive | Potency (CP217): inactive | Potency (CP238): inactive | Potency (CP252): inactive | Potency (CP262): inactive | Potency (CP265): inactive | Potency (CP269): inactive | Potency (CP286): inactive | Potency (CP329): inactive | Potency (DFO2036): inactive | Potency (ECU): inactive | Potency (FAB9): inactive | Potency (N140): inactive | Potency (TAB109): inactive
